Results: PubChem BioAssay (EPA / NIEHS)
Several values for one entry are separate records, joined by “and”; a condition that tells them apart may be missing. Identical values can stand only once. Inconclusive results are not listed. A structure can be active in one record and inactive in another. Activity calls are given as the source filed them. How the source made its calls, unless noted: active means hit-call score of the fitted dose curve at least 0.9, where 1 is the maximum; inactive means score below 0.9.

Experiments:
[1] = CCTE_Mundy_HCI_Cortical_NOG_NeuriteCount: CCTE's Neurite Outgrowth Assay in rat cortical cells for Neurite Count, Mundy Lab (AID 2284212);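 further: cells fixed about two days after chemical exposure began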
Method in brief: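 Neurite number per cell from high-content imaging of betaIII-tubulin immunostaining, with Hoechst nuclear counterstain.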

[2] = CCTE_Mundy_HCI_Cortical_NOG_NeuriteLength: CCTE's Neurite Outgrowth Assay in rat cortical cells for Neurite Length, Mundy Lab (AID 2284213);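 on AC50: neurites imaged about 48 to 50 h after chemical exposure began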
Method in brief: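 Neurite length was read by high-content imaging of βIII-tubulin-labelled neurites in rat primary cortical cultures. Activity was fitted relative to DMSO.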

[3] = CCTE_Mundy_HCI_Cortical_Synap_Neur_Matur_NeuriteLength: CCTE's Synaptogenesis and Neurite Maturation Assay in rat cortical cells for Neurite Length, Mundy Lab (AID 2284214)
Method in brief: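 Rat primary cortical cultures, AraC added DIV 5, dosed DIV 7 through DIV 12 […]. Fixed, MAP2/synaptophysin immunostained with Hoechst; neurite length by high-content imaging, fitted in positive direction versus DMSO.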

[4] = CCTE_Mundy_HCI_Cortical_Synap_Neur_Matur_NeuriteSpotCountPerNeuron: CCTE's Synaptogenesis and Neurite Maturation Assay in rat cortical cells for Neurite Spot Count per Neuron Count, Mundy Lab (AID 2284215)
Method in brief: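 High-content imaging counts synaptophysin puncta along MAP2-labelled neurites per neuron after chemical exposure of rat cortical cells from DIV 7 to termination at DIV 12 (AraC added DIV 5). Loss of signal relative to DMSO.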

[5] = CCTE_Mundy_HCI_Cortical_Synap_Neur_Matur_SynapseCount: CCTE's Synaptogenesis and Neurite Maturation Assay in rat cortical cells for Synapse Count, Mundy Lab (AID 2284218)
Method in brief: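 Rat primary cortical cultures, AraC at DIV 5, chemical dosing DIV 7 to DIV 12 (288.33 h). Fixed cells stained for MAP2, synaptophysin and Hoechst; synapses per neuron counted by high-content imaging, loss of signal versus DMSO.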

[6] = CCTE_Mundy_HCI_Cortical_Synap_Neur_Matur_CellBodySpotCount: CCTE's Synaptogenesis and Neurite Maturation Assay in rat cortical cells for Cell Body Spot Count, Mundy Lab (AID 2284223)
Method in brief: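 High-content imaging counts synaptophysin puncta on neuronal cell bodies per neuron after MAP2/synaptophysin immunostaining. Rat primary cortical cells, glia arrested with AraC at DIV 5, were exposed DIV 7–12; signal decrease measured against DMSO.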

[7] = CCTE_Mundy_HCI_hNP1_Pro_ResponderAvgInten: CCTE's Proliferation Assay in human neuroprogenitor cells, Mundy Lab (AID 2284224; active means hit-call score of the fitted dose curve at least 0.9, where 1 is the maximum;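 further: human neural progenitor cells hNP1 derived from WA09 embryonic stem cells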)
Method in brief: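 Proliferation read as average intensity of BrdU-positive cells, imaged at 26.25 h post-dosing: chemical exposure started after 40–44 h culture, BrdU during final 4 h, paraformaldehyde fixation. Positive-direction fit relative to DMSO.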

[8] = UKN2_HCS_IMR90_cell_viability: Viability Assessment in the University of Konstanz (UKN) Leist Lab Neural Crest Cell Migration Assay in human induced IMR90 Pluripotent Stem Cells (UKN2) (AID 2284233);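 further: viability of neural crest cells differentiated from IMR90 iPSC measured by calcein-AM fluorescence imaging; cells exposed to compound for 24 h after a 24 h migration phase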
Method in brief: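 Neural crest cells derived from IMR90 iPSC migrate into a stopper-free zone for 24 h in EGF/FGF medium, then are exposed to compound for 24 h. Viability assessed by calcein-AM and Hoechst staining with high-content imaging, fitted bidirectionally versus DMSO.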

[9] = TAMU_PeakParms_SingleDonor1434_Chronotropy: Texas A&M University (TAMU) 1.5-hr Human Induced Pluripotent Stem Cell (iPSC)-derived Cardiomyocytes Calcium (Ca+2) Flux Assay for Cardiotoxicity: Chronotropy (changes in peak frequency) (AID 2284217); details: actives raise or lower the signal
Method in brief: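 Beat rate, as mean Ca2+-flux peak frequency, was read from donor 1434 iPSC cardiomyocytes 90 min after exposure to 0.2–100 uM test chemical (0.5% DMSO). Wells that stopped beating were excluded; EC05 from bidirectional DMSO-referenced fitting.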

[10] = CCTE_Mundy_HCI_hN2_NOG_NeuriteCount: CCTE's Neurite Outgrowth Assay in human hN2 cells for Neurite Count, Mundy Lab (AID 2284219; active means hit-call score of the fitted dose curve at least 0.9, where 1 is the maximum)
Method in brief: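 In this morphology assay, hNP1-derived neurons received test chemical 2 h post-plating and were fixed two days later in warm paraformaldehyde/sucrose containing Hoechst 33342. Neurites, labelled by rabbit anti-βIII-tubulin (1:800) and Alexa Fluor-488 (1:500), were counted automatically.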

[11] = CCTE_Mundy_HCI_hN2_NOG_NeuriteLength: CCTE's Neurite Outgrowth Assay in human hN2 cells for Neurite Length, Mundy Lab (AID 2284220; active means hit-call score of the fitted dose curve at least 0.9, where 1 is the maximum)
Method in brief: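 Read-out is neurite length from high-content imaging of βIII-tubulin/Alexa Fluor-488-labelled neurons, referenced to DMSO controls.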

[12] = CCTE_Mundy_HCI_hN2_NOG_NeuronCount: CCTE's Neurite Outgrowth Assay in human hN2 cells for Neuron Count, Mundy Lab (AID 2284221; active means hit-call score of the fitted dose curve at least 0.9, where 1 is the maximum)
Method in brief: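 Read-out is the number of betaIII-tubulin-positive neurons imaged by automated high-content analysis, with DMSO as negative control.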

[13] = UKN4_HCS_LUHMES_cell_viability: Viability Assessment in the University of Konstanz (UKN) Leist Lab Neurite Outgrowth Assay in human LUHMES cells (UKN4) (AID 2284232)
Method in brief: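 LUHMES precursors differentiated 2 days, replated at 30000 cells/well without cAMP/GDNF, then compound-treated 24 h. Viability from Hoechst H-33342 and calcein-AM live staining (30 min) by high-content fluorescence imaging; bidirectional fit versus DMSO.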

[14] = BSK_BT_PBMCCytotoxicity: PBMC Cytotoxicity Assessment in the BioMAP Diversity Plus: BT Assay (AID 2284225); details: primary human B cells with PBMC;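 further: PBMC viability measured by Alamar Blue dye reduction fluorescence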
Method in brief: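 PBMC (75,000/well) pretreated with compound 1 h, then activated with SEB and TSST-1 (20 ng/mL each final), incubated 90 h; Alamar Blue added 6 h, fluorescence read at 546/580 nm. Fitted relative to DMSO.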

[15] = read-out: Secreted IgG (sIgG), gene 3500; experiment: BSK_BT_sIgG: BioMAP Diversity Plus: BT Assay for Secreted IgG (sIgG) Biomarker Activity (AID 2284226); details: primary human B cells with PBMC
Method in brief: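 Human B cell plus PBMC co-culture; secreted IgG measured by ELISA 24 h after chemical dosing. Response fitted in positive direction relative to DMSO baseline.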

[16] = BSK_BT_Bcell_Proliferation: Viability Assessment in the BioMAP Diversity Plus: BT Assay for B cell Proliferation (AID 2284227); details: primary human B cells with PBMC
Method in brief: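 Human B cell/PBMC co-culture; test chemical added; 72 h; TCA fix (10%), 0.1% SRB stain, A560 for total protein as a proliferation read-out; positive-direction fit vs DMSO baseline.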

[17] = read-out: Interleukin 6 (IL6), IL6 (gene 3569); experiment: BSK_BT_xIL6: BioMAP Diversity Plus: BT Assay for Interleukin 6 (IL6) Biomarker Activity (AID 2284228); details: primary human B cells with PBMC
Method in brief: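 Secreted IL-6 in the primary human B cell plus PBMC system, measured by Luminex at 24 h post-chemical, DMSO as baseline. Alamar Blue viability: 75,000 cells/well, chemical 1 h before SEB/TSST-1 (20 ng/mL each), 90 h, then 6 h dye.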

[18] = read-out: Interleukin 17A (IL17A), IL17A (gene 3605); experiment: BSK_BT_xIL17A: BioMAP Diversity Plus: BT Assay for Interleukin 17A (IL17A) Biomarker Activity (AID 2284229); details: primary human B cells with PBMC
Method in brief: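 Luminex xMAP quantification of secreted IL-17A after 24 h chemical exposure of a primary human B cell/PBMC co-culture. Signal increases fitted relative to DMSO negative control.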

[19] = read-out: Tumor necrosis factor (Homo sapiens) (UniProt P01375); experiment: BSK_BT_xTNFa: BioMAP Diversity Plus: BT Assay for Tumor necrosis factor alpha (TNF-alpha) Biomarker Activity (AID 2284230); details: primary human B cells with PBMC
Method in brief: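 Read-out: Luminex xMAP quantitation of secreted TNF-alpha from a B cell/PBMC co-culture 24 h after compound addition. Signal analysed relative to DMSO vehicle, positive fitting direction.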

[20] = read-out: Vascular cell adhesion molecule 1 (VCAM1), VCAM1 (gene 7412); experiment: BSK_MyoF_VCAM1: BioMAP Diversity Plus: MyoF Assay for Vascular cell adhesion molecule 1 (VCAM1) Biomarker Activity (AID 2284231); details: primary human lung fibroblasts
Method in brief: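 ELISA readout of VCAM-1 on human lung fibroblast cultures 24 hours after dosing, analyzed for signal gain relative to DMSO. Overt cytotoxicity was checked by sulforhodamine B total-protein staining in parallel cultures.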

Measured: AC50

Chain of Tumor necrosis factor (Homo sapiens) (P01375 whole entry, looked up): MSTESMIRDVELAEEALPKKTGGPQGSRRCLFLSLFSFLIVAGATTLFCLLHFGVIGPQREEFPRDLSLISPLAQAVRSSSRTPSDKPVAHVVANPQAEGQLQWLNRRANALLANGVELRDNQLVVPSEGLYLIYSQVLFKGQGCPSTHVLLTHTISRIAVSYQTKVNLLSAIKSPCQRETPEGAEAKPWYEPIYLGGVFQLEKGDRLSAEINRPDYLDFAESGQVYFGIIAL

COC(=O)N(OC)c1ccccc1COc1ccn(-c2ccc(Cl)cc2)n1
active: [1] 0.141 µM | [2] 0.153 µM | [3] 0.0838 µM | [4] 0.0537 µM | [5] 0.0709 µM | [6] 0.113 µM | [7] 81.5 µM | [8] 90.1 µM

CCCCOC(=O)c1ccccc1C(=O)OCCCC
active: [3] 64.7 µM | [4] 50 µM | [5] 50 µM | [6] 89.5 µM
inactive: [1] | [2] | [8]

CCCCNC(=O)OCC#CI
inactive: [9]

COP(N)(=O)SC (stereo not drawn)
inactive: [1] | [2] | [3] | [4] | [5] | [10] | [11] | [6]

CC(C)(C)c1ccc(CSc2cnn(C(C)(C)C)c(=O)c2Cl)cc1
active: [1] 0.00768 µM | [2] 0.00479 µM | [3] 0.000626 µM | [4] 0.000469 µM | [5] 0.000602 µM | [6] 0.00106 µM | [7] 4.85 µM
inactive: [8]

CCOC(=O)CC(SP(=S)(OC)OC)C(=O)OCC (stereo not drawn)
active: [2] 77.6 µM and 15 µM | [3] 61.9 µM | [4] 50 µM | [5] 50 µM | [10] 34.8 µM | [11] 34.2 µM | [12] 33.6 µM
inactive: [3] | [4] | [5] | [6] | [7]

COP(=S)(OC)Oc1nc(Cl)c(Cl)cc1Cl
inactive: [6]
active: [1] 25.9 µM | [2] 23.1 µM | [3] 25.9 µM | [4] 20.7 µM | [5] 22.4 µM

C=CCC1=C(C)C(OC(=O)C2C(C=C(C)C)C2(C)C)CC1=O (stereo not drawn)
inactive: [1] | [2] | [3] | [4] | [5] | [6] | [13]

Oc1ccccc1-c1ccccc1
active: [9] 45.1 µM

CCCCNC(=O)n1c(NC(=O)OC)nc2ccccc21
inactive: [1] | [4] | [5] | [6] | [13]
active: [2] 11.1 µM | [3] 15 µM | [8] 15 µM

CCCCC(CC)COC(=O)c1ccccc1C(=O)OCC(CC)CCCC (stereo not drawn)
active: [2] 8.99 µM and 15 µM | [3] 3.85 µM and 4.26 µM | [4] 5.47 µM and 3.59 µM | [9] 50 µM | [5] 6.28 µM and 4 µM | [6] 8.27 µM and 7.64 µM | [7] 9.27 µM and 3.62 µM
inactive: [10] | [11] | [12] | [8]

CNC(=O)ON=CC(C)(C)SC
inactive: [1] | [2] | [3] | [4] | [9] | [5] | [10] | [11] | [12] | [6]

C=CCC1=C(C)[C@@H](OC(=O)[C@@H]2[C@@H](C=C(C)C)C2(C)C)CC1=O
active: [3] 23.9 µM | [4] 22.1 µM | [5] 22.2 µM | [6] 21.8 µM
inactive: [1] | [2] | [7]

CO/C=C(/C(=O)OC)c1ccccc1Oc1cc(Oc2ccccc2C#N)ncn1
active: [1] 2.73 µM | [2] 2.58 µM | [3] 3.56 µM | [4] 2.75 µM | [5] 3.62 µM | [6] 5.6 µM
inactive: [8]

CN(C)C(=S)SSC(=S)N(C)C
active: [1] 0.0733 µM | [2] 0.0588 µM | [3] 0.0549 µM | [4] 0.0745 µM | [5] 0.0587 µM | [6] 0.0783 µM | [7] 0.0771 µM | [8] 7.92 µM

CCOc1cc(Oc2ccc(C(F)(F)F)cc2Cl)ccc1[N+](=O)[O-]
active: [2] 50 µM | [3] 16.1 µM | [4] 11.6 µM | [5] 11.9 µM | [6] 14.3 µM | [7] 10.9 µM
inactive: [8]

N#Cc1nn(-c2c(Cl)cc(C(F)(F)F)cc2Cl)c(N)c1S(=O)C(F)(F)F (stereo not drawn)
inactive: [1] | [2] | [3] | [6] | [7] | [13]
active: [4] 3.22 µM | [5] 3.22 µM | [8] 40 µM

COc1cnc(OC)n2nc(NS(=O)(=O)c3c(OCC(F)F)cccc3C(F)(F)F)nc12
inactive: [14] | [15] | [16] | [17] | [18] | [19] | [20]

C=CC1(C)OC(=O)N(c2cc(Cl)cc(Cl)c2)C1=O (stereo not drawn)
inactive: [1] | [2] | [3] | [4] | [5] | [6] | [7] | [8]

Cc1ccc(-c2c(Cl)nc(C#N)n2S(=O)(=O)N(C)C)cc1
active: [1] 72.9 µM | [2] 85.3 µM | [3] 85.7 µM | [4] 70.3 µM | [5] 74.3 µM | [6] 87.8 µM | [7] 50 µM | [8] 0.564 µM
